Rows were chosen to be rich in hits. Some 7.4% of all compounds tested hit in one or more screens of this group.
NPC1 prom act = activates the NPC1 promoter. Huh7 NPC1 promoter luciferase reporter, 24 h. Potency, µM (titrated, usually from 9.22 µM), hits mostly activators. hit rate 2.4% among 320,000; note: nearly all actives have a fitted effect of over 60% in size
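Stable NPC1-promoter luciferase Huh7 line; cpd (DMSO) 24 h, 37 °C, 5% CO2; Amplite luciferase reagent 10 min RT; luminescence readout. qHTS format.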
FLuc counter = counter-screen for miR-21 project: firefly luciferase inhibitors or activators | purified FLuc, Km substrates, luminescence inhibition | Potency, µM (titrated, usually from 57.5 µM), actives largely listed as inhibitors | hit rate 6.9% among 360,000 | AID 588342; note: nearly all actives have a fitted effect of over 55% in size
Target sequence (P08659 whole entry, looked up): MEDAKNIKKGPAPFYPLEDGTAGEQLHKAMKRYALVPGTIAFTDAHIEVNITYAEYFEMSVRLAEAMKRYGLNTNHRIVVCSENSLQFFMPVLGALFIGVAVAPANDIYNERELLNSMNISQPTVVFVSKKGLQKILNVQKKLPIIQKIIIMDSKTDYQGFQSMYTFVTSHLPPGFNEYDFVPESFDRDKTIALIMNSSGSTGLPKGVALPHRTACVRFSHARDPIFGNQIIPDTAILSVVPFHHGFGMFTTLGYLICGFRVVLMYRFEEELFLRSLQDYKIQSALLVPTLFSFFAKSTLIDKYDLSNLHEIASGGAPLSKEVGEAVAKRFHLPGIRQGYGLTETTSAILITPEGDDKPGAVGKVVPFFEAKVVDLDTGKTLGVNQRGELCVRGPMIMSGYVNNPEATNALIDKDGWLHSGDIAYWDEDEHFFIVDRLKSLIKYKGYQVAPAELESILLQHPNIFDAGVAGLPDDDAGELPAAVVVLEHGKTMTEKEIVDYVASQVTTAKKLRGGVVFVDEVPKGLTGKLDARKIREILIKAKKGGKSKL
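Biochemical qHTS of compounds, final roughly 60 µM downward over six points, against 10 nM purified firefly luciferase using Km concentrations of substrates (10 uM D-luciferin, 10 uM ATP) in Tris acetate pH 7.5 buffer; luminescence output.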
Rab9 promoter act = activators of Rab9 promoter; hit rate 2.8% among 320,000; Huh7 Rab9 promoter-luciferase reporter, luminescence, 24 h; Potency, µM (titrated, usually from 9.22 µM), most hits filed as activators; note: nearly all actives have a fitted effect of over 60% in size
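Rab9 promoter-driven luciferase in stably transfected Huh7 cells; 1500 cells/well rested 2 h, exposed to compound in DMSO for 24 h at 37 °C, 5% CO2. Luminescence read 10 min after adding luciferase reagent at ambient temperature.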
ELG1 genotoxic = induces genotoxicity in HEK293T cells with luciferase-tagged ELG1 | HEK293T ELG1-luciferase reporter, luminescence, 16 h | Potency, µM (top dose mostly 46 µM), most hits filed as activators | hit rate 1.3% among 330,000; note: nearly all actives have a fitted effect of over 60% in size
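DMSO vehicle served as control against compound-treated ELG1-luciferase HEK293T cells; exposure lasted 16 hr at 37 °C and 5% CO2, followed by ONE-Glo luminescence detection after 30 min.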
SMN2 splice enh = enhancers of SMN2 splice variant expression; hit rate 2.8% among 210,000; HEK293 SMN2-luciferase splicing reporter, luminescence, 30-36 h; Potency, µM (top dose mostly 46.1 µM), actives largely listed as activators; AID 1458; note: nearly all actives have a fitted effect of over 55% in size
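HEK293 cells carry an SMN2 minigene-luciferase reporter in which exon 7 inclusion puts luciferase in frame. Cells were seeded at 2000 cells/well, attached for 10-12 hours, then exposed to compounds for 30-36 hours at 37C before ONE-Glo luminescence.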
A number is an active result; [ ] = dose if it differs, or a comment. Calls come from the whole dose curve; as a rule, active = well fitted curve in the direction sought with a large enough effect; inconclusive = small, poorly fitted or top-dose-only effect, or another doubt; inactive = no such curve, though single readings can be large; an effect the other way counts as inactive or inconclusive.

Results for COc1cccc(C(=O)Nc2cccc(OCC(=O)c3ccccc3)c2)c1 ?
NPC1 prom act: inactive; FLuc counter: 12µM; Rab9 promoter act: inactive; ELG1 genotoxic: inactive; SMN2 splice enh: inactive

Results for CC(C)c1nn2c(=O)cc(COC(=O)c3ccc(NC(=O)c4cccs4)cc3)nc2s1 ?
FLuc counter: inactive

Results for Cc1cccc(C(=O)Nc2c(-c3ccc(F)cc3)nc3ccccn23)c1 ?
FLuc counter: inactive; SMN2 splice enh: inactive

How did O=C(COC(=O)C(Cc1c[nH]c2ccccc12)NC(=O)c1ccc(Br)cc1)c1ccc(Cl)cc1 (stereo not given) do in these assays?
FLuc counter: inactive

What do the screens show for `O=c1oc(Nc2ccccc2Cl)nc2ccccc12`?
NPC1 prom act: 3.5µM; FLuc counter: 15µM; Rab9 promoter act: inconclusive; ELG1 genotoxic: 21µM; SMN2 splice enh: inconclusive

Results for CCCc1ccc(OCc2ccc(C(=O)OC)o2)c(OC)c1 ?
NPC1 prom act: 1.4µM; FLuc counter: 15µM; Rab9 promoter act: 1.8µM; ELG1 genotoxic: 10µM; SMN2 splice enh: inconclusive

Results for CC(C)(C)c1csc(NNC(=O)c2ccc(Br)cc2)n1 ?
NPC1 prom act: inactive; FLuc counter: inconclusive; Rab9 promoter act: inactive; ELG1 genotoxic: inactive; SMN2 splice enh: inactive

What do the screens show for `CN(C)Cc1cc(C(C)(C)C)ccc1-c1ccc(C(C)(C)C)cc1CN(C)C`?
SMN2 splice enh: inactive[9.22 µM]

How did COc1cc(C(=O)NCC(c2cccnc2)N2CCc3ccccc3C2)cc(OC)c1OC (stereo not given) do in these assays?
FLuc counter: inactive

What do the screens show for `CCOc1ccc(NC(=O)Cn2cc(C(=O)c3ccc(F)cc3)c(=O)c3cc4c(cc32)OCO4)cc1`?
FLuc counter: inactive; SMN2 splice enh: inactive

How did C/C(NC(=O)c1ccccc1F)=C1\C(=O)C[C@@H]2[C@H]1C2(C)C do in these assays?
NPC1 prom act: inconclusive; FLuc counter: 15.1µM; Rab9 promoter act: inconclusive; ELG1 genotoxic: inconclusive

How did CC(=O)c1cccc(NC(=S)NC(=O)c2cccc(C)c2)c1 do in these assays?
NPC1 prom act: inconclusive; FLuc counter: 4.3µM; Rab9 promoter act: 3.2µM; ELG1 genotoxic: inconclusive; SMN2 splice enh: 16µM

How did CC(N)=Nc1ccc([N+](=O)[O-])cc1 do in these assays?
NPC1 prom act: inactive; FLuc counter: inactive; Rab9 promoter act: inactive; ELG1 genotoxic: inactive; SMN2 splice enh: inactive

What do the screens show for `Nc1nc2ncc(=O)[nH]c2c(=O)[nH]1`?
SMN2 splice enh: inactive

Results for COCCNC(=O)/C(C#N)=C/c1ccc(N2CCOCC2)o1 ?
NPC1 prom act: inactive; FLuc counter: inactive; Rab9 promoter act: inactive; ELG1 genotoxic: inactive; SMN2 splice enh: inactive

Results for O=c1oc(Nc2cccc(Cl)c2)nc2ccccc12 ?
NPC1 prom act: 2.8µM; FLuc counter: inactive; Rab9 promoter act: 0.79µM; ELG1 genotoxic: 13µM; SMN2 splice enh: 11µM

Results for COc1ccc(CCNC(=O)Cc2c(C)c3c(cc(C)c4c(C)coc43)oc2=O)cc1 ?
FLuc counter: inactive; SMN2 splice enh: inactive

Results for O=C(Nc1cccc(NC(=O)c2ccc(-c3ccc(Br)cc3)o2)c1)c1ccccc1 ?
NPC1 prom act: inactive; FLuc counter: 2.69µM; Rab9 promoter act: inactive; ELG1 genotoxic: inactive; SMN2 splice enh: inactive

How did Cc1ccccc1CSc1cn(CC(=O)N2CCCCC2)c2ccccc12 do in these assays?
FLuc counter: inactive

What do the screens show for `CCOc1ccc(N=CNc2ccc(OCC)cc2)cc1`?
NPC1 prom act: inactive; FLuc counter: inconclusive; Rab9 promoter act: inactive; ELG1 genotoxic: inactive

How did O=C(/C=C/c1ccco1)N1CCc2ccccc21 do in these assays?
NPC1 prom act: 1.8µM; FLuc counter: 2.1µM; Rab9 promoter act: 0.79µM; ELG1 genotoxic: 1µM; SMN2 splice enh: 10µM

What do the screens show for `CNC(=O)/C(=C\c1cccc(Oc2ccccc2)c1)NC(=O)c1ccccc1`?
NPC1 prom act: inactive; FLuc counter: inactive; Rab9 promoter act: inactive; ELG1 genotoxic: inactive; SMN2 splice enh: inactive

Results for CN1CCN(C(CNC(=O)C(=O)Nc2ccccc2)c2ccc3c(c2)OCO3)CC1 (stereo not given) ?
FLuc counter: inactive

Results for Cc1oc2c(c(C)cc3oc(=O)c(CC(=O)NCCc4ccccc4F)c(C)c32)c1C ?
FLuc counter: inactive; SMN2 splice enh: inactive

How did CC(=O)c1cccc(NC(=S)NC(=O)c2ccc(Cl)cc2)c1 do in these assays?
NPC1 prom act: inconclusive; FLuc counter: 13µM; Rab9 promoter act: inconclusive; ELG1 genotoxic: inconclusive; SMN2 splice enh: 16µM

How did O=C(c1ccco1)N1CCN(S(=O)(=O)c2cccc(C(F)(F)F)c2)CC1 do in these assays?
NPC1 prom act: inactive; FLuc counter: inactive; Rab9 promoter act: inactive; ELG1 genotoxic: inactive; SMN2 splice enh: inactive

What do the screens show for `Cn1c(CCCOc2ccc(Cl)cc2Cl)nnc1SCC(=O)Nc1cccc(F)c1`?
NPC1 prom act: inactive; FLuc counter: 4.78µM; Rab9 promoter act: inactive; ELG1 genotoxic: inactive; SMN2 splice enh: inactive

What do the screens show for `Cc1ccccc1-c1noc(-c2ccccc2F)n1`?
NPC1 prom act: 2.5µM; FLuc counter: 1.9µM; Rab9 promoter act: 2.2µM; ELG1 genotoxic: 6.5µM; SMN2 splice enh: inconclusive

How did CCCCOC(=O)c1cccc(NC(=O)c2cc3ccccc3o2)c1 do in these assays?
FLuc counter: 8.49µM; SMN2 splice enh: 3.55µM

Results for O=C(c1ccccc1)c1ccc(OC(=O)C2CCCCC2)cc1 ?
NPC1 prom act: inactive; FLuc counter: 13µM; Rab9 promoter act: inactive; ELG1 genotoxic: inactive

What do the screens show for `C=CCOc1ccc(/C=N/Nc2ccccn2)cc1OC`?
NPC1 prom act: 3.5µM; FLuc counter: 5.4µM; Rab9 promoter act: inconclusive; ELG1 genotoxic: inconclusive; SMN2 splice enh: 11µM

What do the screens show for `O=C(Nc1cccc(C(F)(F)F)c1)c1cc(-c2ccc3c(c2)OCCO3)on1`?
FLuc counter: 1.5µM

How did CCN(CC)c1ccc(NC(=O)c2cccnc2)cc1 do in these assays?
FLuc counter: inconclusive; SMN2 splice enh: inactive

How did CCSc1nnc(-c2ccc(Cl)cc2Cl)o1 do in these assays?
NPC1 prom act: 2.5µM; FLuc counter: 9.5µM; Rab9 promoter act: inconclusive; ELG1 genotoxic: 4.1µM; SMN2 splice enh: inconclusive

Results for O=C(NC12CC3CC(CC(C3)C1)C2)c1ccc([N+](=O)[O-])o1 ?
NPC1 prom act: inactive; FLuc counter: inconclusive; Rab9 promoter act: inactive; ELG1 genotoxic: inactive

Results for COc1ccc(-c2ccnc(-c3ccc(O)cc3)n2)cc1 ?
NPC1 prom act: inactive; FLuc counter: inconclusive; Rab9 promoter act: inactive; ELG1 genotoxic: inconclusive; SMN2 splice enh: inactive

How did O=C(O)COc1ccc(/C=C/c2nc3ccc([N+](=O)[O-])cc3s2)cc1 do in these assays?
NPC1 prom act: inactive; FLuc counter: 4.78µM; Rab9 promoter act: inactive; ELG1 genotoxic: inactive

What do the screens show for `Cc1cccc(C(=O)O/N=C2\CCS(=O)(=O)c3sccc32)c1`?
NPC1 prom act: inactive; FLuc counter: 3.4µM; Rab9 promoter act: inactive; ELG1 genotoxic: inactive; SMN2 splice enh: inactive
